According to PubChem BioAssay (Tox21):
Records with an inconclusive call do not appear. Calls of active or inactive are those of the source. Unless noted, calls come from the whole dose curve; as a rule, active = well fitted curve in the direction sought with a large enough effect in the repeat runs; inconclusive = weak or mixed curves; inactive = no such curve, though single readings can be large; an effect the other way counts as inactive or inconclusive.

Columns and labels:
[1] = target: Nuclear receptor subfamily 1 group I member 3 (Homo sapiens) (UniProt Q14994); assay: qHTS assay to identify small molecule agonists of the constitutive androstane receptor (CAR) signaling pathway (AID 1224839);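 note: HepG2 cells stably carrying human CAR and a CYP2B6 luciferase reporter; nearly all actives have a fitted effect of over 15% in size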
In short: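 Compounds tested at 15 concentrations on HepG2 cells stably harbouring hCAR and CYP2B6-2.2kb reporter constructs, co-treated with PK11195 (0.75 uM final), 24 h at 37 C; luminescent reporter signal quantified.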

[2] = qHTS assay to identify small molecule antagonists of the estrogen related receptor signaling pathway with the pleiotropic PPARgamma coactivator (PGC) from Tox21 10K library - cell viability counter screen (AID 1224840; active = well fitted cell-killing curve with a large enough effect in the repeat runs, not every such curve was filed as active; note: nearly all actives have a fitted effect of over 40% in size)
In short: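 Cell viability is measured by CellTiter-Fluor fluorescence in PGC/ERR cells that receive compounds after a 6-hour attachment period and are then incubated 17.5 hours at 37 C.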

[3] = qHTS assay to identify small molecule antagonists of the estrogen related receptor signaling pathway with the pleiotropic PPARgamma coactivator (PGC) from Tox21 10K library (AID 1224841; call rule not given here; note: actives are mostly falling curves and most rising ones were filed inactive; nearly all actives have a fitted effect of over 50% in size)
In short: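 Cells stably carrying the PGC/ERR reporter, seeded at 2,000 per well, received pin-transferred compounds 6 h post-plating. Exposure lasted 18 h at 37 C. Signal: One-Glo luminescence.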

[4] = qHTS assay to identify small molecule agonists of the estrogen related receptor signaling pathway with the pleiotropic PPARgamma coactivator (PGC) from Tox21 10K library (AID 1224842); note: nearly all actives have a fitted effect of over 15% in size
In short: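 Luminescence from One-Glo (30 min, room temperature) measured after PGC/ERR cells had 18 h at 37 C with pinned compound (23 nL in DMSO). Cells had been seeded at 2,000 per well and pre-incubated 6 h.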

[5] = qHTS assay to identify small molecule agonists of the hypoxia (HIF-1) signaling pathway - cell viability counter screen (AID 1224844; calls by dose curve; note: nearly all actives have a fitted effect of over 50% in size)
In short: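 Viability counter screen: HRE-bla ME-180 cells plated 5 hrs before compound addition, treated 17 hrs at 37C and 5% CO2, then CellTiter-Glo added after the FRET reporter read; luminescence after 30 min.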

[6] = qHTS assay to identify small molecule agonists of the hypoxia (HIF-1) signaling pathway (AID 1224846; active = well fitted activation curve with a large enough effect in the signal ratio in the repeat runs, not every such curve was filed as active; the % refers to the signal ratio)
In short: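 Agonist mode reporter screen. ME-180 cells stably expressing bla under HRE control received test compounds in DMSO for 17 hrs (37C, 5% CO2), and beta-lactamase activity was then detected with the CCF4-AM FRET substrate.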

[7] = qHTS assay to identify small molecule agonists of H2AX - cell viability counter screen (AID 1224847; calls by dose curve; note: top concentration of the series differs between compounds; nearly all actives have a fitted effect of over 30% in size)
In short: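 Compounds tested at 15 concentrations were incubated 3 hr at 37C with wild-type CHO-K1 cells; cellular ATP-based luminescence (CellTiter-Glo) indicated viability.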

[8] = qHTS assay to identify small molecule antagonists of the estrogen related receptor (ERR) signaling pathway from Tox21 library (AID 1224848); note: nearly all actives have a fitted effect of over 50% in size; note: potency is the fitted concentration of half-maximal effect
In short: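 ERR cell line, 2,000 cells/well. 6 h settle, then compound (DMSO) added; 18 h at 37 C; ONE-Glo luminescence after 30 min RT.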

[9] = qHTS assay to identify small molecule agonists of the estrogen related receptor (ERR) signaling pathway from Tox21 library (AID 1224849; calls by dose curve; note: nearly all actives have a fitted effect of over 15% in size); details: ERR reporter cell line, ONE-Glo luciferase, 18 h; at 92.4 µM (top of the series) unless noted
In short: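 Quantitative HTS in agonist format: NTP ERR cell line, compounds transferred in DMSO after 6 h plating, 18 h incubation at 37 C, ONE-Glo luminescence endpoint.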

[10] = qHTS RealTime-Glo MT Cell Viability Assay in HepG2 cells - 24 hour (AID 1224867); note: nearly all actives have a fitted effect of over 50% in size
In short: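 Cells + NanoLuc/prosubstrate dispensed (600 cells/well) → 5 h at 37 C/5% CO2 → compounds in DMSO transferred → 40 h incubation at 37 C, luminescence read at 0, 8, 16, 24, 32, 40 h.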

[11] = A CellTox Green Cytotoxicity Assay to monitor cytotoxicity in HEK293 cells - 0 hour (AID 1224869); note: nearly all actives have a fitted effect of over 50% in size
In short: (§1)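 Dead-cell fluorescence measured kinetically: asymmetric cyanine dye, HEK293, 600 cells/well, 5 h settle, 23 nL cpd/DMSO, 37 C, reads 0–40 h every 8 h.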

[12] = qHTS RealTime-Glo MT Cell Viability Assay in HepG2 cells - 40 hour (AID 1224870); note: nearly all actives have a fitted effect of over 50% in size
In short: (§2)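 Real-time viability: cells seeded at 600 per well together with NanoLuc and cell-permeant prosubstrate, compounds added after 5 h incubation. Luminescence tracked at 0, 8, 16, 24, 32 and 40 h of exposure.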

[13] = A CellTox Green Cytotoxicity Assay to monitor cytotoxicity in HEK293 cells - 40 hour (AID 1224871); note: nearly all actives have a fitted effect of over 45% in size; note: potency is the fitted concentration of half-maximal effect
In short: as §1

[14] = qHTS RealTime-Glo MT Cell Viability Assay in HEK293 cells - 16 hour (AID 1224872)
In short: (§3)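 Tox21 10K qHTS, HEK293, 600 cells/well, RealTime-Glo reagent co-dispensed with cells; 5 h preincubation, compound by pintool, 37 C, luminescence at 0–40 h.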

[15] = qHTS RealTime-Glo MT Cell Viability Assay in HepG2 cells - 8 hour (AID 1224873); note: nearly all actives have a fitted effect of over 55% in size
In short: as §2

[16] = qHTS RealTime-Glo MT Cell Viability Assay in HEK293 cells - 40 hour (AID 1224874); details: RealTime-Glo luminescence; max response: hits give low values; note: nearly all actives have a fitted effect of over 50% in size; note: potency is the fitted concentration of half-maximal effect
In short: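 600 HEK293 cells per well, dispensed already mixed with RealTime-Glo MT reagents. Compound dosing came 5 h later. The same wells were read for luminescence at 0, 8, 16, 24, 32 and 40 h of exposure at 37 C.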

[17] = A CellTox Green Cytotoxicity Assay to monitor cytotoxicity in HEK293 cells - 24 hour (AID 1224875); note: nearly all actives have a fitted effect of over 45% in size
In short: as §1

[18] = target: Thyrotropin receptor (Homo sapiens) (UniProt P16473); assay: qHTS assay to identify small molecule agonists of the thyroid stimulating hormone receptor (TSHR) signaling pathway (AID 1224843; calls by dose curve; note: nearly all actives have a fitted effect of over 45% in size)
In short: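 A cell-based cAMP HTRF format was run in TSHR-transfected HEK293 cells, 800 per well. Treatment: 30 min, room temperature. Detection: 1 h with labelled cAMP and anti-cAMP cryptate. Concentration-response over 15 points, three replicates.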

[19] = qHTS assay to identify small molecule agonists of H2AX (AID 1224845; active = well fitted activation curve with a large enough effect in the signal ratio in the repeat runs, not every such curve was filed as active; the % refers to the signal ratio)
In short: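 Phospho-H2AX Ser139 measured by HTRF (ex 320 nm; em 665 and 620 nm) after 24 hr antibody incubation. Compounds, 15 concentrations, 0.76% DMSO, were applied to CHO-K1 cells for 3hr at 37C before lysis.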

[20] = qHTS RealTime-Glo MT Cell Viability Assay in HEK293 cells - 32 hour (AID 1224868); note: nearly all actives have a fitted effect of over 50% in size; note: potency is the fitted concentration of half-maximal effect
In short: as §3
% is set by controls: 0 for no effect and ±100 for the full control effect.

Sequence of Nuclear receptor subfamily 1 group I member 3 (Homo sapiens) (Q14994 whole entry, looked up): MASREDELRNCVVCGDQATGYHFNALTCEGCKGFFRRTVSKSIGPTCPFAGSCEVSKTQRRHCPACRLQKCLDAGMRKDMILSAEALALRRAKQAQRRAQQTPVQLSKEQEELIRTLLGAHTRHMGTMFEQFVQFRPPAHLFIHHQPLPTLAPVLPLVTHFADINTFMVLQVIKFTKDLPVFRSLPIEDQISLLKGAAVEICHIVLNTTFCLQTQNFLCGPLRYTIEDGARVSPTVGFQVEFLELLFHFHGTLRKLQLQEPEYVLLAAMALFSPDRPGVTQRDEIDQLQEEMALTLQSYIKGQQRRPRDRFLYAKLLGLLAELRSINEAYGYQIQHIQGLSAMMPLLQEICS
Sequence of Thyrotropin receptor (Homo sapiens) (P16473 whole entry, looked up): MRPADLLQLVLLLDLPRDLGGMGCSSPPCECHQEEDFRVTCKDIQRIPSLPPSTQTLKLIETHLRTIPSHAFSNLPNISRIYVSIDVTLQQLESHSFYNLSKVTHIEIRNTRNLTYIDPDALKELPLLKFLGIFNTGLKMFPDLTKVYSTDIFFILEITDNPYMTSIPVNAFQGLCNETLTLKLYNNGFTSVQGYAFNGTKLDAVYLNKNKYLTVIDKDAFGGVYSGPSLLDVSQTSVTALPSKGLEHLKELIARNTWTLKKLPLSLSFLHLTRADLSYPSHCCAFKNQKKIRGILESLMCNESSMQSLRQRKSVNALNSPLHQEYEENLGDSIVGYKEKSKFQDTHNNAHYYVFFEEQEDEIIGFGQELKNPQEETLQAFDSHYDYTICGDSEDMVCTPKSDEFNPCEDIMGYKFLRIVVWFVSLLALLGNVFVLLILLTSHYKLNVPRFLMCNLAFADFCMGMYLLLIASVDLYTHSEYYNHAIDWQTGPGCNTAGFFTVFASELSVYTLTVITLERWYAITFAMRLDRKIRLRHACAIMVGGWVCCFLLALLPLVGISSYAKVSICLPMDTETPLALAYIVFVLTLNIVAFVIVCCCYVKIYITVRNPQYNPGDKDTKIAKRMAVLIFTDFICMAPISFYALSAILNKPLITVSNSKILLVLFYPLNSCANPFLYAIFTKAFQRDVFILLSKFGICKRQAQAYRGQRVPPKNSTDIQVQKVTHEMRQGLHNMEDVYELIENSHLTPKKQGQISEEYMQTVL

Cn1nnc2c(C(N)=O)ncn2c1=O
inactive: Potency [1] | outcome [2] | outcome [3] | outcome [4] | outcome [5] | outcome [6] | outcome [7] | Potency [8] | activity change, positive = activation [9] -0.988% [at 42.5 µM] | outcome [10] | Potency [11] | outcome [12] | Potency [13] | Potency [14] | outcome [15] | max response [16] 3.79% | Potency [17]

CCN(CC)CCN
inactive: Potency [1] | outcome [2] | outcome [18] | outcome [5] | outcome [19] | outcome [6] | outcome [7] | outcome [10] | Potency [20] | Potency [11] | outcome [12] | Potency [13] | Potency [14] | outcome [15] | max response [16] 2.52%

O=Cc1ccccc1Cl
inactive: Potency [1] | outcome [2] | outcome [3] | outcome [4] | outcome [5] | outcome [19] | outcome [6] | outcome [7] | Potency [8] | activity change, positive = activation [9] 4.09% | outcome [10] | Potency [20] | outcome [12] | Potency [14] | outcome [15] | max response [16] 4.59%

CC(=O)O[Si](C)(OC(C)=O)OC(C)=O
inactive: Potency [1] | outcome [2] | outcome [18] | outcome [5] | outcome [19] | outcome [6] | outcome [7] | outcome [10] | Potency [20] | Potency [11] | outcome [12] | Potency [13] | Potency [14] | outcome [15] | max response [16] 7.61%

CC(C)C[C@@H]1[C@H](c2ccccc2)OC(=O)N1CCCN1CCCCCC1
inactive: Potency [1] | outcome [2] | outcome [3] | outcome [4] | outcome [5] | outcome [19] | outcome [6] | outcome [7] | Potency [8] | activity change, positive = activation [9] 0.937% [at 42.5 µM] | outcome [10] | Potency [11] | outcome [12] | Potency [13] | outcome [15] | Potency [17]

COc1cc(/C=C/C(N)=O)cc(OC)c1OC
inactive: Potency [1] | outcome [2] | outcome [18] | outcome [5] | outcome [19] | outcome [6] | outcome [7] | outcome [10] | Potency [20] | Potency [11] | outcome [12] | Potency [13] | Potency [14] | outcome [15] | max response [16] -21.8%

CCCCCCCCCCCCCBr
inactive: Potency [1] | outcome [2] | outcome [3] | outcome [4] | outcome [5] | outcome [19] | outcome [6] | outcome [7] | Potency [8] | activity change, positive = activation [9] 3.01% | outcome [10] | Potency [11] | outcome [12] | Potency [13] | outcome [15]

CCC(C(=O)OCCN1CCOC(c2ccccc2)C1C)c1ccccc1 (stereo not drawn)
inactive: Potency [1] | outcome [2] | outcome [4] | outcome [5] | outcome [19] | outcome [6] | activity change, positive = activation [9] -23.3% [at 42.5 µM] | outcome [10] | Potency [11] | outcome [12] | Potency [13] | Potency [17]

O=C(CCCCC(=O)Nc1c(I)cc(I)c(C(=O)O)c1I)Nc1c(I)cc(I)c(C(=O)O)c1I
inactive: Potency [1] | outcome [2] | outcome [4] | outcome [18] | outcome [5] | outcome [7] | activity change, positive = activation [9] -37% [at 42.5 µM] | outcome [10] | Potency [20] | Potency [11] | outcome [12] | Potency [13] | Potency [14] | outcome [15] | max response [16] -12.6% | Potency [17]
active: Potency [8] 21.1 µM

c1ccc2c(CC3=NCCN3)cccc2c1
inactive: Potency [1] | outcome [2] | outcome [3] | outcome [4] | outcome [5] | outcome [19] | outcome [7] | Potency [8] | activity change, positive = activation [9] 4.17% [at 42.5 µM] | outcome [10] | Potency [11] | outcome [12] | Potency [13] | Potency [14] | outcome [15] | max response [16] -13.3%

O=C(O)CCCCCC(=O)O
inactive: Potency [1] | outcome [2] | outcome [3] | outcome [4] | outcome [5] | outcome [19] | outcome [6] | outcome [7] | Potency [8] | activity change, positive = activation [9] 1.8% | outcome [10] | Potency [20] | Potency [11] | outcome [12] | outcome [15] | max response [16] 0.774%
active: Potency [13] 22 µM

COc1nc(N)nc2nc[nH]c12
inactive: Potency [1] | outcome [2] | outcome [4] | outcome [18] | outcome [5] | outcome [19] | outcome [6] | Potency [8] | activity change, positive = activation [9] 0.367% | outcome [10] | Potency [20] | Potency [11] | outcome [12] | Potency [13] | outcome [15] | max response [16] -26% | Potency [17]

CC1CCc2c(N3CCC(O)CC3)c(F)cc3c(=O)c(C(=O)O)cn1c23 (stereo not drawn)
inactive: Potency [1] | outcome [2] | outcome [4] | outcome [18] | outcome [5] | outcome [19] | outcome [6] | outcome [7] | activity change, positive = activation [9] -17.9% [at 42.5 µM] | outcome [10] | Potency [11] | outcome [12] | Potency [13] | outcome [15] | max response [16] -0.0801% | Potency [17]

CN(C)CCCO[C@@H]1[C@H]2OC(C)(C)O[C@H]2O[C@@H]1C(O)CO (stereo partly drawn)
inactive: Potency [1] | outcome [2] | outcome [3] | outcome [4] | outcome [5] | outcome [19] | outcome [7] | Potency [8] | activity change, positive = activation [9] 6.19% [at 42.5 µM] | outcome [10] | Potency [20] | Potency [11] | outcome [12] | Potency [13] | Potency [14] | max response [16] 0.847%

c1ccc(-c2nn[nH]n2)cc1
inactive: Potency [1] | outcome [2] | outcome [3] | outcome [4] | outcome [5] | outcome [19] | outcome [6] | Potency [8] | activity change, positive = activation [9] 8.29% | outcome [10] | Potency [20] | Potency [11] | outcome [12] | Potency [13] | Potency [14] | max response [16] 6%

COc1cc2c(cc1OC)C(=O)C(CC1CCN(Cc3ccccc3)CC1)C2 (stereo not drawn)
inactive: Potency [1] | outcome [2] | outcome [3] | outcome [18] | outcome [5] | outcome [19] | outcome [6] | Potency [8] | activity change, positive = activation [9] 2.42% [at 42.5 µM] | outcome [10] | Potency [11] | outcome [12] | Potency [13] | outcome [15] | Potency [17]
active: Potency [20] 21.3 µM | Potency [16] 23.9 µM
